# Gal4-VP16 FLuc – inhibits Gal4-VP16 luciferase reporter, ROR gamma counter-screen | Drosophila S2 Gal4-VP16 UAS-luciferase, luminescence, 20 h | Potency, µM (doses to about 53.6 µM), for the others: at the top dose activity, negative = inhibition, usual class: inhibitors | 310,000 tested, 3.5% active;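 further: Gal4-VP16 expression switched on by copper sulfate through the metallothionein promoter; on the % scale 0 is the no-effect control and ±100 the full control effect; nearly all actives have a fitted effect of over 50% in size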
# RORg inh – inhibitors of mouse ROR gamma transcriptional activity | Drosophila S2 Gal4-RORgamma UAS-luciferase reporter, 20 h | Potency, µM (doses to about 53.6 µM), for the others: top-dose activity change, negative = inhibition, most hits filed as inhibitors | 310,000 tested, 5.4% active; further: on the % scale 0 is the no-effect control and ±100 the full control effect; nearly all actives have a fitted effect of over 60% in size
# Target sequence (P51450 whole entry, looked up, the tested form may be a part): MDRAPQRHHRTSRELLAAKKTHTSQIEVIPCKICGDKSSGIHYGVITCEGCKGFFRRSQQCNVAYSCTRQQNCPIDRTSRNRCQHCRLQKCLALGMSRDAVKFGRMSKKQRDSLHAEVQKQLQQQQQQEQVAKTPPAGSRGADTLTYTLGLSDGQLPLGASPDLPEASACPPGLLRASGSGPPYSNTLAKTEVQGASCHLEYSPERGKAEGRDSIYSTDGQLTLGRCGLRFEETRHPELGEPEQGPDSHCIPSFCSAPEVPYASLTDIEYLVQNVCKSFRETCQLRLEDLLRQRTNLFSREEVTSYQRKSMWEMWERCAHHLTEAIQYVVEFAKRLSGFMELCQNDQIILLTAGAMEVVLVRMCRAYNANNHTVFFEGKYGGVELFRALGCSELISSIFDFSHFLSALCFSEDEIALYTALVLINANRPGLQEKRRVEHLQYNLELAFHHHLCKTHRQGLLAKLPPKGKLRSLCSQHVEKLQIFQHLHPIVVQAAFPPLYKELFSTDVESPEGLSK
#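 Read-out: Photinus luciferase luminescence; inhibitors lower reporter signal. Insect Schneider cells with Gal4-ROR gamma fusion under metallothionein promoter, UAS reporter; 700 uM final copper sulfate induction, 20 hr, ambient temperature.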
# SW480 rereplic – DNA re-replication induction in SW480 cells. SW480 DNA re-replication, Hoechst DNA content imaging, 48 h. Potency, µM (series often up to 46.1 µM), inactives show at the top dose re-replication activation, usual class: activators. 340,000 tested, 1.8% active; further: % of control where 0% means no effect; nearly all actives have a fitted effect of over 55% in size
#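 First, 250 cells per well were seeded. Next, compound or vehicle (23 nL) was pinned in, plates sat 48 hr at 37 C. Finally Hoechst was added for 40 min before fluorescence scanning.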
# MCF10A rerep – inducers of DNA re-replication in MCF 10A breast cells; Potency, µM (highest dose often 46.1 µM), for inactives: at the top dose activity, positive = re-replication, hits mostly activators; AID 624296; MCF 10A DNA re-replication, Hoechst nuclear intensity, 48 h; 350,000 tested, 2.9% active; further: % of control where 0% means no effect; nearly all actives have a fitted effect of over 50% in size
# KB-V1 cytotox – kills drug-selected multidrug resistant KB-V1 cells. KB-V1 MDR cells viability, CellTiter-Glo, 72 h. Potency, µM (highest dose often 46.1 µM), hits mostly cytotoxic. 400,000 tested, 3.4% active; further: on the % scale 0 is the no-effect control and ±100 the full control effect; nearly all actives have a fitted effect of over 60% in size
#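 In this primary screen, KB-V1 cells overexpressing P-gp are incubated with library compounds (lowest to highest concentration) for 72 h at 37 degrees C before a luminescent ATP viability read.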
# KB-3-1 tox – kills parental KB-3-1 adenocarcinoma cells. KB-3-1 viability, CellTiter-Glo ATP luminescence, 72 h. Potency, µM (highest dose often 46.1 µM), hits mostly cytotoxic. 400,000 tested, 1.4% active. AID 1347075; further: on the % scale 0 is the no-effect control and ±100 the full control effect; nearly all actives have a fitted effect of over 60% in size
#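 Parental KB-3-1 adenocarcinoma cells in phenol-red-free DMEM with 10% FBS were pin-treated with compounds at several concentrations, incubated 72 h at 37 °C, and viability read by CellTiter-Glo luminescence; concentration-effect curves were fitted after normalization.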
# An asterisk follows results filed as active; i = inactive; ? = inconclusive; . = no result given; [ ] = remark or other dose. Hits are enriched below; roughly 10% of the tested compounds scored in any of these assays. The call rests on the fitted dose curve; in most records, active means well fitted curve in the direction sought with a large enough effect; inconclusive means small, poorly fitted or top-dose-only effect, or another doubt; inactive means no such curve, though single readings can be large; an effect the other way counts as inactive or inconclusive. Potency means the concentration at half of the fitted maximal effect.
SMILES,Gal4-VP16 FLuc,RORg inh,SW480 rereplic,MCF10A rerep,KB-V1 cytotox,KB-3-1 tox
Cc1nn(Cc2ccc(F)cc2)c(C)c1NC(=O)c1nn(C)cc1Cl,6.6%,-5.2%,0.7%,-1.0%,9.2µM*,i
CCOC(=O)N1CCN(C(=O)CCCCCn2c(=S)[nH]c3ccsc3c2=O)CC1,?,11.2µM*,3.4%,3.9%,i,i
CC1(C(=O)Nc2ccc3ccccc3c2)CC1(Br)Br (centres undefined),?,11.2µM*,-1.1%,-1.0%,i,i
CN(Cc1ccc(Cl)cc1Cl)C(=O)c1cccc(S(=O)(=O)NCc2ccccc2)c1,.,.,-3.9%,2.9%,5.17µM*,?
O=C(CN1CCC(C(O)(c2ccccc2)c2ccccc2)CC1)Nc1cc(Cl)ccc1Cl,-1.3%,-0.9%,?,-46.2%,18.4µM*,i
Cc1cc(C)nc(NNC(=O)c2ccccc2O)n1,3.0%,11.2µM*,?,9.3%,i,i
CN(CC(=O)Nc1cccc(F)c1)C(=O)CCSc1ccc(F)cc1,.,.,16.7%,?,?,8.2µM*
S=C(NCc1ccc(Cl)cc1Cl)NC1CCCCC1,15.8µM*,5.62µM*,9.0%,?,?,i
Cc1cccc(/C=N/NC(=O)c2cc(Br)ccc2O)n1,?,?,-1.9%,-9.2%,i,i
CCC(=O)Nc1cccc(C(=O)/C=C/c2ccccc2)c1,?,15.8µM*,?,8.2µM*,i,?
CN(CC(=O)Nc1c(Cl)cccc1Cl)C(=O)Cc1ccsc1,.,.,-0.3%,-0.6%,i,i
COc1ccc(-c2ccc([C@H]3[C@@H]4C=CCC[C@@]4(C)C(=O)N3Cc3ccccc3)c(F)c2)cc1,-5.0%,26.8%,-0.5%,?,7.31µM*,?
C(#Cc1ccccc1)C[N+]1(CC#Cc2cccc3ccccc23)CCCC1,15.8µM*,-1.2%,4.0%,?,i,16.4µM*
COc1ccc(S(=O)(=O)N(CC(=O)Nc2cccc(C)c2)c2ccc(C)cc2)cc1OC,.,.,.,.,?,i
COc1ccc(-n2ncc(C(=O)N3CCN(c4ccccn4)CC3)c2C2CCN(C(=O)OC(C)(C)C)CC2)cc1,.,.,.,.,i,i
Fc1cccc2sc(Nc3nc4ccccc4s3)nc12,7.08µM*,4.47µM*,2.9%,?,20.6µM*,i
Cc1cccc(C(=O)Nc2nnc(-c3cccnc3)o2)c1,1.26µM*,0.708µM*,3.0%,-6.6%,?,i
O=c1[nH]cnc2c1sc1nc(-c3ccccc3)c3c(c12)CCCC3,?,19.3%,-8.1%,-3.2%,i,i
COc1ccc(-n2c(=O)c(C)nc3cnc(N4CCNCC4)nc32)cc1,-5.7%,-24.4%,.,.,.,.
Cc1ccc(C(=O)N2CCN(c3ncccn3)CC2)cc1S(=O)(=O)N1CCCCC1,-8.9%,6.9%[10 µM],-5.7%,-1.3%,23.1µM*,i
CCOc1ccccc1CN1CCc2nc(N3CCN(C)CC3)ncc2C1,.,.,.,.,i,i
Cc1cccc(-c2cc(C(=O)NCc3ccccn3)c3ccccc3n2)c1,-2.5%,0.7%,-0.9%,26.4%,5.8µM*,i
O=C(N/N=C/c1ccccc1)c1cccc2ccccc12,.,.,9.7%,?,i,i
O=S(=O)(Nc1ccc(-n2cccc2)cc1)c1ccc(Cl)c(Cl)c1,-27.6%,-25.5%,?,?,i,i
CC(C)Cc1nnc(NC(=O)c2cc(-c3ccccc3)nc3ccccc23)s1,?,4.47µM*,4.0%,-184.8%[0.0737 µM],i,i
SMILES,Gal4-VP16 FLuc,RORg inh,SW480 rereplic,MCF10A rerep,KB-V1 cytotox,KB-3-1 tox
Cc1ccc(C(=O)NC(=S)Nc2cccc(-c3nc4ccccc4s3)c2)cc1,3.0%,-16.8%,-6.1%,-3.8%,i,i
COc1ccc(C=C2SC(=O)NC2=O)cc1OC,.,.,-4.8%,13.7%,i,i
NC(=S)c1cnn2c(-c3cccc(C(F)(F)F)c3)ccnc12,10µM*,3.98µM*,-7.8%,-0.8%,i,i
O=C(CSc1ncc2c(n1)-c1cc(Cl)ccc1N(Cc1ccccc1F)S2(=O)=O)Nc1cccc(C(F)(F)F)c1,.,.,.,.,i,i
COc1ccc(C(=O)NC(=S)Nc2ccc(CN3CCOCC3)cc2)cc1OC,-6.2%,?,-10.0%,6.8%,i,i
O=C1C=CC(=O)C2=C1C1c3ccccc3C2c2ccccc21,?,10µM*,.,.,.,.
COC(=O)c1ccccc1NC(=O)c1ccc2c(c1)CCN2S(=O)(=O)c1ccc(Cl)cc1,.,.,.,.,?,i
CCC(C)NC(=O)c1ccccc1NC(=O)CN1C(=O)c2cccc3cccc1c23 (centres undefined),.,.,.,.,i,i
